In PubChem BioAssay (EPA / NIEHS):
Inconclusive results are not listed. Activity calls are given as the source filed them. The calls were made as follows, unless noted: active = hit-call score of the fitted dose curve at least 0.9, where 1 is the maximum; inactive = score below 0.9.

Assays:
[1] = ACEA_ER_80hr: ACEA Biosciences xCELLigence Real-Time Cell Analysis on Estrogen Receptor Agonism for Proliferation (AID 2282667; active = hit-call score of the fitted dose curve at least 0.9, where 1 is the maximum); details: T47D proliferation, impedance (xCELLigence), 80 h
Summary of the method: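 Real-time electrical impedance tracked growth of the human breast line T47D, with the 80 h post-dosing value used. Dosing spanned eight 1:4 steps down from a 100 uM final top concentration, run in duplicate.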

[2] = APR_HepG2_CellCycleArrest_24hr: Apredica 24-hour HepG2 Assay for Cell Cycle Arrest (AID 2282905); details: imaging, actives raise or lower the signal;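 also: cell cycle arrest scored as ratio of 2N to 4N nuclear DNA content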
Summary of the method: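 Compounds (0.39 to 200 uM, final DMSO 0.5% v/v) are applied to HepG2 cells for 24 hours; cells are then fixed, permeabilized and nuclei labeled with Hoechst 33342. Automated imaging measures DNA content, and activity is fitted in both directions against DMSO.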

[3] = APR_HepG2_NuclearSize_24hr: Apredica 24-hour HepG2 Assay for Nuclear Size (AID 2282907); details: high-content imaging, actives raise or lower the signal
Summary of the method: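 Nuclear size is measured by fluorescence high-content imaging of Hoechst-labelled HepG2 nuclei after 24 hr of treatment (0.39–200 uM, 0.5% DMSO). Cells are fixed in 3.7% formaldehyde before staining, and DMSO serves as the baseline for bidirectional curve fitting.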

[4] = APR_HepG2_CellLoss_24hr: Apredica 24-hour HepG2 Assay for Cell Loss (AID 2282908); details: high-content imaging
Summary of the method: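 Nuclear count serves as the viability measure: treated cells are fixed, permeabilized and labelled with Hoechst 33342, and six images per well are analysed to identify valid nuclei. Doses span 0.39–200 uM, and activity in either direction is scored against DMSO.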

[5] = APR_HepG2_MicrotubuleCSK_24hr: Apredica 24-hour HepG2 Assay for Microtubule CSK Stabilty (AID 2282909); details: HepG2 microtubule cytoskeleton imaging, actives raise or lower the signal
Summary of the method: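 Compounds were applied to HepG2 cells for 24 hours across 0.39–200 uM in duplicate, with final DMSO at 0.5% v/v. Fixed, permeabilized cells were labeled for alpha-tubulin and nuclei, and tubulin fluorescence was quantified by imaging, fitted bidirectionally against DMSO.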

[6] = APR_HepG2_MitoticArrest_24hr: Apredica 24-hour HepG2 Assay for Mitotic Arrest (AID 2282910); details: high-content imaging, actives raise or lower the signal
Summary of the method: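 High-content imaging of fixed HepG2 cells labeled with Hoechst 33342 and anti-phospho-histone H3, after 24 h treatment. Ten concentrations 0.39 to 200 uM in duplicate, final DMSO 0.5%; changes fitted both directions relative to DMSO.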

[7] = APR_HepG2_MitoMembPot_24hr: Apredica 24-hour HepG2 Assay for Mitochondrial Membrane Potential (AID 2282911); details: imaging, actives raise or lower the signal
Summary of the method: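 Cells are dosed for 24 hr across 0.39 to 200 uM with solvent held at 0.5% DMSO. They are then stained with 250 nM MitoTracker Red CMXRos for 30 min, fixed in 3.7% formaldehyde and imaged.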

[8] = APR_HepG2_MitoMass_24hr: Apredica 24-hour HepG2 Assay for Mitochondrial Mass (AID 2282912); details: high-content imaging, actives raise or lower the signal
Summary of the method: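 After 24 hr of treatment at 0.39 to 200 uM, HepG2 cells take up 250 nM MitoTracker Red CMXRos for 30 min and are then fixed with 3.7% formaldehyde. Per-well images are quantified, and any change in either direction is scored against solvent.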

[9] = APR_HepG2_p53Act_24hr: Apredica 24-hour HepG2 Assay for p53 Activation (AID 2282913); details: high-content imaging, actives raise or lower the signal;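 also: p53 protein immunofluorescence averaged per cell in HepG2 with Hoechst nuclei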
Summary of the method: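 Human HepG2 liver cells; 24 hr cpd treatment, 0.39–200 uM, 0.5% DMSO final. Fixed in 3.7% formaldehyde, permeabilized with 0.5% Triton X-100, stained with anti-p53/Cy5 plus Hoechst 33342. Six images per well at 20x; gain or loss vs DMSO.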

[10] = APR_HepG2_CellCycleArrest_72hr: Apredica 72-hour HepG2 Assay for Cell Cycle Arrest (AID 2282914); details: high-content imaging, actives raise or lower the signal
Summary of the method: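 Read-out is Hoechst-stained nuclear DNA content measured by automated fluorescence imaging (20x, six images per well), fitted in both directions relative to DMSO. Human HepG2 liver cells received 0.39–200 uM compound for 72 hr at 0.5% v/v DMSO.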

[11] = APR_HepG2_CellLoss_72hr: Apredica 72-hour HepG2 Assay for Cell Loss (AID 2282915); details: high-content imaging
Summary of the method: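 Cell number comes from Hoechst 33342-labelled nuclei, imaged at 20x after 3.7% formaldehyde fixation. Dosing was 0.39–200 uM, ten concentrations in duplicate, 0.5% DMSO final, for 72 h. Bidirectional fit relative to DMSO baseline.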

[12] = APR_HepG2_P-H2AX_72hr: Apredica 72-hour HepG2 Assay for H2AX Phosphorylation (AID 2282916); details: imaging, actives raise or lower the signal;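 also: phospho-histone H2A.x immunostain intensity per cell marking DNA damage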
Summary of the method: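 Human hepatoma HepG2 cells are dosed across ten concentrations (0.39 to 200 uM, 0.5% v/v DMSO) and incubated 72 hr. Phospho-histone H2A.x is then detected by antibody staining alongside c-Jun and Hoechst, and quantified by automated fluorescence imaging.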

[13] = APR_HepG2_MitoMembPot_72hr: Apredica 72-hour HepG2 Assay for Mitochondrial Membrane Potential (AID 2282917); details: imaging, actives raise or lower the signal
Summary of the method: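 Membrane potential read by MitoTracker Red CMXRos (250 nM, 30 min, pre-fixation) fluorescence imaging of HepG2 after 72 hr exposure. Ten concentrations, 0.39–200 uM, duplicate wells, 0.5% DMSO; fitted in both directions against DMSO baseline.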

[14] = APR_HepG2_MitoticArrest_72hr: Apredica 72-hour HepG2 Assay for Mitotic Arrest (AID 2282918); details: high-content imaging, actives raise or lower the signal
Summary of the method: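 Read-out is phospho-histone H3 immunofluorescence with Hoechst nuclear segmentation, imaged at 20x. Human HepG2 liver cells received ten concentrations (0.39–200 uM, final DMSO 0.5% v/v) for 72 hr before fixation. Gain or loss of signal was fitted relative to DMSO.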

[15] = APR_HepG2_MicrotubuleCSK_72hr: Apredica 72-hour HepG2 Assay for Microtubule CSK Stabilty (AID 2282919); details: HepG2 microtubule cytoskeleton, high-content imaging, actives raise or lower the signal
Summary of the method: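 High-content imaging of alpha-tubulin staining in fixed HepG2 cells after 72 hr treatment with ten concentrations from 0.39 to 200 uM (0.5% DMSO). Fitting was bidirectional against DMSO; taxol served as positive control.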

[16] = APR_HepG2_P-H2AX_24hr: Apredica 24-hour HepG2 Assay for H2AX Phosphorylation (AID 2282920); details: high-content imaging, actives raise or lower the signal
Summary of the method: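 HepG2, 24 hr, cpd 0.39–200 uM (10 conc, duplicate), DMSO 0.5% v/v final. Fix 3.7% formaldehyde, Triton X-100 permeabilize, anti-phospho-H2A.x 1:200 + Hoechst 2 ug/mL. Imaged, bidirectional fit vs DMSO.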

[17] = APR_HepG2_StressKinase_72hr: Apredica 72-hour HepG2 Assay for Stress Kinase (AID 2282921); details: HepG2 stress kinase (phospho-c-Jun) imaging, actives raise or lower the signal
Summary of the method: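 After a 72 h compound treatment spanning 0.39 to 200 uM, formaldehyde-fixed cells are labelled for phosphorylated c-Jun and nuclei, imaged by automated fluorescence microscopy, and activity is fitted in both directions relative to DMSO controls.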

[18] = APR_HepG2_StressKinase_24hr: Apredica 24-hour HepG2 Assay for Stress Kinase (AID 2282922); details: HepG2 stress kinase (phospho-c-Jun) imaging, actives raise or lower the signal
Summary of the method: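 High-content imaging of phospho-c-Jun immunofluorescence in fixed, permeabilized HepG2 cells after 24 h dosing. Ten concentrations, 0.39 to 200 uM, run in duplicate at 0.5% v/v DMSO; gain or loss of signal versus DMSO.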

[19] = APR_HepG2_p53Act_72hr: Apredica 72-hour HepG2 Assay for p53 Activation (AID 2282923); details: high-content imaging, actives raise or lower the signal;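 also: average cellular p53 protein immunofluorescence intensity in HepG2 cells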
Summary of the method: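 Imaging-based endpoint: after 72 hr compound exposure (up to 200 uM, 0.5% DMSO), fixed and permeabilized monolayers were labelled with anti-p53 antibody and imaged; signal change in either direction was fitted relative to DMSO controls.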

[20] = APR_HepG2_MitoMass_72hr: Apredica 72-hour HepG2 Assay for Mitochondrial Mass (AID 2282924); details: high-content imaging, actives raise or lower the signal;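 also: MitoTracker Red CMXRos stain intensity per cell imaged as mitochondrial mass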
Summary of the method: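 Readout is imaged MitoTracker Red (250 nM, 30 min, pre-fixation) signal, fitted bidirectionally against DMSO baseline. Human HepG2 liver cells received compound 0.39–200 uM in duplicate for 72 hr, final DMSO 0.5%.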

Measured: AC50

OCCOCCOCCO
inactive: all assays above

O=S(=O)(O)CCC(F)(F)C(F)(F)C(F)(F)C(F)(F)C(F)(F)C(F)(F)F
inactive: [1]

OC(Cn1cncn1)(Cn1cncn1)c1ccc(F)cc1F
inactive: all assays above

C[C@]12C=CC(=O)C=C1CC[C@H]1[C@@H]3C[C@@H](O)[C@](O)(C(=O)CO)[C@@]3(C)C[C@H](O)[C@@]12F
active: [1] 10.9 µM
inactive: all other assays above

Cc1cccc(O)c1C
inactive: [1]
